# Experimental data taken from PubChem BioAssay (NCATS).
# “And” between values parts separate entries of the source, which are not always exact repeats. Equal values may be shown once. A number with no mark means an inactive call. Records with an inconclusive call do not appear. A call without a number means that no potency is given here. The source made the active and inactive calls. Unless noted, calls follow the shape of the dose curve; as a rule, active = well fitted curve in the direction sought with a large enough effect; inconclusive = small, poorly fitted or top-dose-only effect, or another doubt; inactive = no such curve, though single readings can be large; an effect the other way counts as inactive or inconclusive.
# How the values were obtained:
# [1] = system: Es-2; assay: Primary qHTS to identify gynecologic anti-cancer compounds using libraries of approved drugs and bioactive compounds (AID 1345084); details: Gynecologic cancer cell panel viability, ATPlite luminescence, 48 h; series mostly up to 57.5 µM; also: nearly all actives have a fitted effect of over 55% in size; also: potency is read from the fitted curve at half-maximal effect
# In short: (§1)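 ATP-based viability (ATPlite), 1,000 cells/well, 16 h pre-incubation, 48 h compound at 37 C, 5% CO2, 15 min RT before read.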
# [2] = system: HeLa; assay: as above; details: Gynecologic cancer cell panel viability, ATPlite luminescence, 48 h; series mostly up to 57.5 µM
# In short: as §1
# [3] = system: Hek293T; assay: as above; details: Gynecologic cancer cell panel viability, ATPlite luminescence, 48 h, control line for the selectivity index; series mostly up to 57.5 µM
# In short: as §1
# [4] = system: JEG-3; assay: as above; details: Gynecologic cancer cell panel viability, ATPlite luminescence, 48 h; series mostly up to 57.5 µM
# In short: as §1
# [5] = system: OV90; assay: as above; details: Gynecologic cancer cell panel viability, ATPlite luminescence, 48 h; series mostly up to 57.5 µM
# In short: as §1
# [6] = system: PA-1; assay: as above; details: Gynecologic cancer cell panel viability, ATPlite luminescence, 48 h; series mostly up to 57.5 µM
# In short: as §1
# [7] = system: SKOV3; assay: as above; details: Gynecologic cancer cell panel viability, ATPlite luminescence, 48 h; series mostly up to 57.5 µM
# In short: as §1
# [8] = system: Tov-21-G; assay: as above; details: Gynecologic cancer cell panel viability, ATPlite luminescence, 48 h; series mostly up to 57.5 µM
# In short: as §1
# [9] = system: Tov112D; assay: as above; details: Gynecologic cancer cell panel viability, ATPlite luminescence, 48 h; series mostly up to 57.5 µM
# In short: as §1
# [10] = Drug repurposing screens with cells derived from glioblastoma tumor samples (AID 1345199); details: GBM patient neurospheres viability, ATP luminescence, 48 h; also: nearly all actives have a fitted effect of over 40% in size; also: potency is read from the fitted curve at half-maximal effect
# In short: (§2)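 Four patient lines of CD133+ GBM neurospheres were screened at several concentrations; hits were retested in those lines plus three slower-growing GBM lines, using 48-hour treatment and ATP-based viability.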
# [11] = system: astro; assay: as above; details: viability, ATP luminescence, 48 h; series mostly up to 45.9 µM
# In short: as §2
# [12] = qHTS assay to identify inhibitors of the type 1 interferon - major histocompatibility complex class I in skeletal muscle: Counter screen cell viability and HiBit confirmation (AID 1347412); details: iHSKM muscle cells + IFN-b, HiBiT or CellTiter-Glo, 24 h; Viability; at 45.9 µM (top of the series); also: nearly all actives have a fitted effect of over 60% in size
# In short: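 Human myoblast knock-in line, 4.0 ng/ml IFN-beta stimulation, 24 h compound treatment. Endpoints: HiBiT lytic luminescence (HLA-B level) and CellTiter Glo (ATP). Dosing 12 concentrations, 3-fold steps, 46 uM highest final.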
# [13] = molecular target: Nuclear receptor subfamily 1 group I member 2 (Rattus norvegicus) (UniProt Q9R1A7); assay: qHTS assay for small molecule activators of the rat pregnane X receptor (rPXR) signaling pathway (AID 651751; call rule not given here); details: rPXR reporter cells, luciferase (One-Glo), 24 h
# [14] = qHTS assay for small molecule activators of the human pregnane X receptor (PXR) signaling pathway (AID 720659; call rule not given here)
# [15] = at 45.9 µM (top of the series), tumour line B
# [16] = at 45.9 µM (top of the series), tumour line D
# [17] = at 46 µM (top of the series), tumour line A
# [18] = at 46.1 µM (top of the series), tumour line C
# Chain of Nuclear receptor subfamily 1 group I member 2 (Rattus norvegicus) (Q9R1A7 whole entry, looked up): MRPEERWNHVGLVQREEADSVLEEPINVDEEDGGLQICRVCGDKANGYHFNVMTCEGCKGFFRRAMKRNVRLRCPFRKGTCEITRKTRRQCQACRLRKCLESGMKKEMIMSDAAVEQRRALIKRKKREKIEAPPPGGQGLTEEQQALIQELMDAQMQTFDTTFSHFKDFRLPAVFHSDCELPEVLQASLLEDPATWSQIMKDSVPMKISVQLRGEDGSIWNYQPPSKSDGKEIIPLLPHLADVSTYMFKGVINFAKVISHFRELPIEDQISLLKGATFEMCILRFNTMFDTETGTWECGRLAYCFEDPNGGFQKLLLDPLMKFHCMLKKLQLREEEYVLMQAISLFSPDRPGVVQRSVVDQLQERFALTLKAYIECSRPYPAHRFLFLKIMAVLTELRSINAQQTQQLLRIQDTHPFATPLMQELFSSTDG
structure (smiles),measurement,setting,value
OC[C@H]1O[C@@H](OCCc2ccc(O)cc2)[C@H](O)[C@@H](O)[C@@H]1O,Potency,[1],inactive
same,Potency,[2],inactive
same,Potency,[3],inactive
same,Potency,[4],inactive
same,Potency,[5],inactive
same,Potency,[6],inactive
same,Potency,[7],inactive
same,Potency,[8],inactive
same,Potency,[9],inactive
same,"activity, negative = cell killing",[10]; [15],-17.4%
same,"activity, negative = cell killing",[10]; [16],11.3%
same,"activity, negative = cell killing",[10]; [17],-5.89%
same,"activity, negative = cell killing",[10]; [18],4.11%
same,Potency,[11],inactive
C=C1CC[C@H]2[C@@](C)(CCC(O)[C@@]2(C)CO)[C@@H]1C/C=C(/C(=O)O)C(O)CO (some centres undefined),Potency,[1],inactive
same,Potency,[2],inactive
same,Potency,[3],inactive
same,Potency,[4],inactive
same,Potency,[5],inactive
same,Potency,[6],inactive
same,Potency,[7],inactive
same,Potency,[8],inactive
same,Potency,[9],inactive
CCC[C@@H]1C[C@@H](C(=O)N[C@@H]([C@H]2O[C@H](SC)[C@H](O)[C@@H](O)[C@@H]2O)[C@@H](C)O)N(C)C1,Potency,[1],inactive
same,Potency,[2],inactive
same,Potency,[3],inactive
same,Potency,[4],inactive
same,Potency,[5],inactive
same,Potency,[6],inactive
same,Potency,[7],inactive
same,Potency,[8],inactive
same,Potency,[9],inactive
NS(=O)(=O)OC[C@@H]1C[C@@H](n2ccc3c(N[C@H]4CCc5ccccc54)ncnc32)C[C@@H]1O,Potency,[1],3.16 µM (active)
same,Potency,[2],inactive
same,Potency,[3],2.51 µM (active)
same,Potency,[4],inactive
same,Potency,[5],inactive
same,Potency,[6],708 nM (active) and 1 µM (active)
same,Potency,[7],10 µM (active)
same,Potency,[8],501 nM (active) and 398 nM (active)
same,"activity change, negative = inhibition",[12],-12.3%
C=CCc1ccc(O[C@@H]2O[C@H](CO[C@@H]3O[C@@H](C)[C@H](O)[C@@H](O)[C@H]3O)[C@@H](O)[C@H](O)[C@H]2O)cc1,Potency,[1],inactive
same,Potency,[2],inactive
same,Potency,[3],inactive
same,Potency,[4],inactive
same,Potency,[5],inactive
same,Potency,[6],inactive
same,Potency,[7],inactive
same,Potency,[8],inactive
same,Potency,[9],inactive
CC1=C2[C@@H]([C@H](C)CC[C@H]2/C=C(\C)C(=O)O)[C@H](O)C1,Potency,[1],inactive
same,Potency,[2],inactive
same,Potency,[3],inactive
same,Potency,[4],inactive
same,Potency,[5],inactive
same,Potency,[6],inactive
same,Potency,[7],inactive
same,Potency,[8],inactive
same,Potency,[9],inactive
same,max response,[13],-1.26%
same,outcome,[14],inactive
C[C@]12C=CC(=O)C=C1CC[C@@H]1[C@@H]2[C@@H](O)C[C@@]2(C)[C@H]1CC[C@]2(O)C(=O)COC(=O)CCC(=O)O,Potency,[1],inactive
same,Potency,[2],inactive
same,Potency,[3],inactive
same,Potency,[4],inactive
same,Potency,[5],inactive
same,Potency,[6],inactive
same,Potency,[7],inactive
same,Potency,[8],inactive
same,Potency,[9],inactive
same,"activity, negative = cell killing",[10]; [15],-11.2%
same,"activity, negative = cell killing",[10]; [16],-5.28%
same,"activity, negative = cell killing",[10]; [17],-20.8%
same,"activity, negative = cell killing",[10]; [18],7.76%
CC[C@H]1OC(=O)C[C@@H](O)[C@H](C)[C@@H](O[C@@H]2O[C@H](C)[C@@H](O)[C@H](N(C)C)[C@H]2O)[C@@H](CCN2C[C@H](C)C[C@H](C)C2)C[C@@H](C)C(=O)/C=C/C(C)=C/[C@@H]1CO[C@@H]1O[C@H](C)[C@@H](O)[C@@H](OC)[C@H]1OC,Potency,[1],inactive
same,Potency,[2],inactive
same,Potency,[3],inactive
same,Potency,[4],inactive
same,Potency,[5],inactive
same,Potency,[6],inactive
same,Potency,[7],inactive
same,Potency,[8],inactive
same,Potency,[9],inactive
same,"activity, negative = cell killing",[10]; [15],-3.99%
same,"activity, negative = cell killing",[10]; [16],-15.7%
same,"activity, negative = cell killing",[10]; [18],-6.47%
same,Potency,[10]; tumour line A,22.4 µM (active)
O=C(NC[C@H](O)CN1CCc2ccccc2C1)c1cc(NC2COC2)ncn1,Potency,[1],inactive
same,Potency,[2],inactive
same,Potency,[3],inactive
same,Potency,[4],inactive
same,Potency,[5],inactive
same,Potency,[6],inactive
same,Potency,[7],inactive
same,Potency,[8],inactive
same,Potency,[9],inactive
CCC(=O)O[C@]1(C(=O)CCl)[C@@H](C)C[C@H]2[C@@H]3C[C@H](F)C4=CC(=O)C=C[C@]4(C)[C@@]3(F)[C@@H](O)C[C@@]21C,Potency,[1],inactive
same,Potency,[2],inactive
same,Potency,[3],inactive
same,Potency,[4],inactive
same,Potency,[5],inactive
same,Potency,[6],inactive
same,Potency,[7],inactive
same,Potency,[8],inactive
same,Potency,[9],inactive
same,"activity, negative = cell killing",[10]; [15],-14.4%
same,"activity, negative = cell killing",[10]; [16],-33.8%
same,Potency,[11],inactive
O=C(c1ccc(NS(=O)(=O)c2cccc3cccnc23)cc1)N1CCN(CC2CC2)CC1,Potency,[1],inactive
same,Potency,[2],inactive
same,Potency,[3],inactive
same,Potency,[4],inactive
same,Potency,[5],inactive
same,Potency,[6],inactive
same,Potency,[8],inactive
same,Potency,[9],inactive
CCC/C=C/C(=O)O[C@H]1CC(C)(C)CC2[C@]13[C@H](O)O[C@@]21CCC2[C@@]4(C)CC[C@H](O[C@@H]5O[C@H](C(=O)O)[C@@H](O)[C@H](O[C@@H]6O[C@H](CO)[C@H](O)[C@H](O)[C@H]6O[C@@H]6O[C@@H](C)[C@H](O)[C@@H](O)[C@H]6O[C@@H]6OC[C@](O)(CO)[C@H]6O)[C@H]5O[C@@H]5O[C@H](CO)[C@H](O)[C@H](O)[C@H]5O)C(C)(C)C4CC[C@@]2(C)[C@]1(C)C[C@H]3OC(C)=O (some centres undefined),"activity change, negative = cytotoxicity",[1],2.55% [at 6.55 µM]
same,"activity change, negative = cytotoxicity",[2],-1.33% [at 6.55 µM]
same,"activity change, negative = cytotoxicity",[3],-6.65% [at 6.55 µM]
same,"activity change, negative = cytotoxicity",[4],-6.17% [at 6.55 µM]
same,"activity change, negative = cytotoxicity",[5],-0.93% [at 6.55 µM]
same,"activity change, negative = cytotoxicity",[6],-0.307% [at 6.55 µM]
same,"activity change, negative = cytotoxicity",[7],13% [at 6.55 µM]
same,"activity change, negative = cytotoxicity",[8],0.0885% [at 6.55 µM]
same,"activity change, negative = cytotoxicity",[9],1.84% [at 6.55 µM]
COc1ncc(-c2ccc3c(Nc4cc(Oc5cc(F)cc(F)c5)cc(C(=O)O)c4)c(S(=O)(=O)NC4CC4)cnc3c2)c(OC)n1,Potency,[1],inactive
same,Potency,[2],inactive
same,Potency,[3],inactive
same,Potency,[4],inactive
same,Potency,[5],inactive
same,Potency,[6],inactive
same,Potency,[7],inactive
same,Potency,[8],inactive
same,Potency,[9],inactive
